What all share (test): NCI-60 one-dose screen, 48 h (100 = growth as untreated, 0 = no growth, -100 = all killed)
In experiment [1] the test system is HCT-15 colon. As to conditions: 10 µM unless noted.
For experiment [2], the system named is HT29 colon. As to conditions: 10 µM unless noted.
Experiment [3] relates to SNB-75 CNS. As to conditions: 10 µM unless noted.
The subject of experiment [4] is SNB-19 CNS. As to conditions: 10 µM unless noted.
In experiment [5] the test system is PC-3 prostate. As to conditions: 10 µM unless noted.
Experiment [6] deals with SK-MEL-5 melanoma. As to conditions: 10 µM unless noted.
The subject of experiment [7] is UACC-62 melanoma. As to conditions: 10 µM unless noted.
Experiment [8] concerns LOX IMVI melanoma. As to conditions: 10 µM unless noted.
Experiment [9] concerns SK-MEL-28 melanoma. As to conditions: 10 µM unless noted.
For experiment [10], the system named is SK-MEL-2 melanoma. As to conditions: 10 µM.
Experiment [11] relates to EKVX NSCLC. As to conditions: 10 µM unless noted.
In experiment [12] the test system is SN12C renal. As to conditions: 10 µM unless noted.
Experiment [13] has as its system UO-31 renal. As to conditions: 10 µM unless noted.
Experiment [14] has as its system TK-10 renal. As to conditions: 10 µM unless noted.
Experiment [15] deals with ACHN renal. As to conditions: 10 µM unless noted.
The test system of experiment [16] is CAKI-1 renal. As to conditions: 10 µM unless noted.
Experiment [17] deals with CCRF-CEM leukemia. As to conditions: 10 µM unless noted.
The subject of experiment [18] is MOLT-4 leukemia. As to conditions: 10 µM unless noted.
The subject of experiment [19] is U251 CNS. As to conditions: 10 µM unless noted.
The subject of experiment [20] is A498 renal. As to conditions: 10 µM unless noted.

This note sets out measurements from PubChem BioAssay (NCI).

The panel holds about 83,000 compounds, 20% with a hit somewhere; the sample as a whole holds those more often.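 96-well plates, one dose, 48 hours. Percent growth reported; active if below 10.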 Unmarked numbers belong to inactive results. Activity calls are given as the source filed them.

On to `COc1c(C(NC(=O)c2ccccc2)c2sccc2C)cc(Cl)c2cccnc12` (stereo not given), for which the growth is 101% in [1]; 94.1% in experiment [2]; 88.4% in experiment [3]; 118% in experiment [4]; 83.2% in experiment [5]; 98.4% in [6]. In addition, the growth in experiment [7] was 93%; in [8] it was 98.1%; in experiment [9] it was 114%; in experiment [10], 108%; in experiment [11] it was 100%; in [12], 94.1%. Further, the growth in [13] was 89.9%; in [14] it was 98.4%; in experiment [15], 104%; in experiment [16], 95.4%; in experiment [17], 83.9%; in experiment [18], 85.7%.

Regarding `Cc1cc(Nc2cc(N3CCN(C)CC3)nc(/C=C/c3ccccc3)n2)n[nH]1`, the growth in experiment [1] was 13.4%; in [3] it was -97.1% (active); in [4], 14%; in experiment [19] it was -29.9% (active); in experiment [5], 16.5%; in experiment [6], -88.7% (active). Moreover, the growth in experiment [7] was -69.9% (active); in experiment [8] it was -92.6% (active); in experiment [9], -65.4% (active); in [11], 36.1%; in [12], 11.7%; in experiment [13], -53.8% (active). Moreover, the growth was -0.298% (active) in experiment [14]; 0.23% (active) in [15]; -45.3% (active) in [16]; 13.8% in experiment [17]; -5.35% (active) in [18].

For `CCCCn1c(C)nc2ccc(Nc3nc(N4CCN(C)CC4)nc4nc[nH]c34)cc21`, the growth was 110% in experiment [1]; 63.5% in experiment [3]; 95.6% in [4]; 82.9% in [19]; 84.2% in [5]; 86.8% in [6]. Further, the growth in [7] was 91.9%; in [8], 83.9%; in experiment [9], 109%; in experiment [11], 96.9%; in experiment [12], 87.3%; in experiment [13], 83.7%. Also, the growth in experiment [14] was 104%; in experiment [16], 99.8%; in experiment [20], 71.7%; in experiment [17], 90.5%; in [18], 87.1%.

Consider `CNC(=O)c1cc(Oc2cccc3nc(Nc4ccc(Oc5ccccc5)cc4)ccc23)ccn1`, for which the growth was 54.7% in [1]; 67.8% in experiment [3]; 92% in experiment [4]; 65.6% in [19]; 35.4% in experiment [5]; 36.3% in experiment [6]. The growth in experiment [7] was 62.6%; in experiment [8], 83%; in [9] it was 77.4%; in experiment [11] it was 62.2%; in [12], 81.3%; in [13], 57.9%. For the same molecule, the growth in experiment [14] was 78.5%; in experiment [15], 81.1%; in experiment [16], 67.5%; in experiment [20] it was 73.8%; in experiment [17] it was 69.5%; in [18] it was 42.7%.

With `COc1ccc2c(CCc3ccc(Cl)cc3)c3[n+](cc2c1OC)CCc1cc2c(cc1-3)OCO2`, the growth in [1] was 111%; in experiment [3], 58%; in experiment [4], 28.3%; in [19], 22.4%; in experiment [5], 36.4%; in experiment [6], 18.2%. The growth in experiment [7] was 30.1%; in [8], 50.9%; in experiment [9] it was 27.6%; in [10], 36.7%; in experiment [11], 69.9%; in [12] it was 21.9%. For the same molecule, the growth in experiment [13] is 91.4%; in experiment [14], 67.9%; in experiment [15] it was 94.6%; in experiment [16], 99.2%; in experiment [17], 64.7%; in experiment [18], 72.6%.

For `CC(C)OP(=O)(CCC(=O)c1c[nH]c2ccccc12)OC(C)C`, the growth is 104% in experiment [1]; 82.6% in experiment [3]; 104% in experiment [4]; 90.1% in experiment [19]; 73.2% in experiment [5]; 110% in experiment [6]. Besides, the growth in experiment [7] was 97%; in experiment [8], 96.2%; in [9], 121%; in experiment [10], 98.9%; in experiment [11] it was 96.5%; in experiment [12] it was 103%. In addition, the growth in experiment [13] is 82.9%; in [14], 97.8%; in experiment [15], 101%; in experiment [20] it was 104%; in [17], 75.7%.

Consider `C=CCN(/C=C1/C(=O)O[C@H](COC)[C@@]2(C)C1=C(O)C(=O)C1=C2[C@H](OC(C)=O)C[C@]2(C)C(=O)CC[C@@H]12)CC=C`, for which the growth in [1] was 24.2%; in experiment [3], -25.3% (active); in experiment [4] it was 26.2%; in experiment [19] it was 21.1%; in experiment [5], 18.6%; in experiment [6] it was 7.65% (active). Besides, the growth in experiment [7] is -21% (active); in experiment [8], 20.3%; in [9] it was 24.4%; in experiment [11], 21.8%; in experiment [12], 30.2%; in [13], 3.12% (active). For the same molecule, the growth in [14] is 3.59% (active); in [15] it was 24.7%; in experiment [16], 8.92% (active); in experiment [20], -66.8% (active); in experiment [17] it was 12.8%; in experiment [18], -2.31% (active).

For `CC1(O)CCC2CC3OC3(C)CCC3OC3(C)C(O)CC1C2(C)C` (stereo not given), the growth was 102% in [1]; 95.3% in experiment [3]; 99.3% in [4]; 98.3% in [19]; 87.4% in experiment [5]; 112% in [6]. Moreover, the growth was 98.3% in experiment [7]; 93.7% in experiment [8]; 112% in experiment [9]; 103% in experiment [10]; 87.8% in [11]; 103% in experiment [12]. Moreover, the growth was 107% in [14]; 101% in [15]; 99.2% in experiment [16]; 91.5% in experiment [17]; 106% in experiment [18].

As to `CN(N)c1nc2sc3c(c2c(=O)[nH]1)CCCC3`, the growth was 99.6% in experiment [1]; 91.9% in experiment [3]; 105% in experiment [4]; 92.1% in [19]; 94.9% in experiment [5]; 106% in experiment [6]. In addition, the growth was 110% in experiment [7]; 102% in experiment [8]; 114% in [9]; 103% in experiment [10]; 86.6% in experiment [11]; 104% in experiment [12]. Further, the growth in [14] is 111%; in experiment [15], 107%; in experiment [20], 101%; in experiment [17], 98.9%; in experiment [18], 97.5%.

Consider `Cn1ccnc1C(=O)/C=C/c1ccc(CC(=O)Nc2ccc(S(F)(F)(F)(F)F)cc2)cc1`, for which the growth in [1] was 1.2% (active); in [3] it was 3.35% (active); in [4] it was -39.9% (active); in [19] it was -93.3% (active); in experiment [5], -32.7% (active); in experiment [6] it was 33.2%. The growth is -2.41% (active) in experiment [7]; -78.7% (active) in [8]; 38.2% in experiment [9]; -27.4% (active) in experiment [11]; -11.8% (active) in experiment [12]; -90.5% (active) in [13]. Moreover, the growth in [14] is 5.88% (active); in experiment [15], -21.6% (active); in [16] it was -31.4% (active); in experiment [20], 13.5%; in experiment [17] it was 8.93% (active); in experiment [18], -10.5% (active).
